PubChem BioAssay (NCI)
“And” between values parts separate entries of the source, which are not always exact repeats. Equal entries are not always repeated. Compounds without any hit were thinned out: in the full panel of roughly 83,000, 20% have a hit.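 Compound tested at a single concentration for 48 hours in 96-well plates; a percent growth value below 10 was scored as active.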 The source made the active and inactive calls.

test system: HL-60(TB) leukemia; assay: NCI-60 one-dose screen, 48 h (100 = growth as untreated, 0 = no growth, -100 = all killed); details: 10 µM unless noted

Row | SMILES | growth
1 | FC(F)(F)c1cccc(Nc2nc3ccccc3nc2Nc2cccc(C(F)(F)F)c2)c1 | -48.9% (active)
2 | COc1cc(NC(C)CCCNC(C)C)c2ncccc2c1OC (stereo not given) | 10.6% (inactive)
3 | Cc1ccc(-c2nc3nc(-c4ccccc4)nc(N4CCNCC4)c3o2)cc1 | -68.4% (active)
4 | COc1ccc(-c2cc(NC(=O)Nc3ccc(O)cc3)no2)cc1 | 26.4% (inactive)
5 | CN(C)C1CCN(Cc2ccc(NC(=O)c3cncc(C#Cc4cnc(N)c5ncccc45)c3)cc2C(F)(F)F)CC1 | 73.6% (inactive)
6 | Fc1ccc(Nc2nc(NCCNc3ccnc4cc(Cl)ccc34)nc(N3CCOCC3)n2)cc1 | -6.82% (active)
7 | C#C[C@]1(O)CC[C@H]2[C@@H]3CC=C4c5nc(Nc6ccc(OC)cc6OC)sc5CC[C@]4(C)[C@H]3CC[C@@]21C | 17.9% (inactive)
8 | Nc1ccn([C@@H]2O[C@H](COP(=O)(O)O[C@@H]3C[C@H](n4cc(F)c(=O)[nH]c4=O)O[C@@H]3COP(=O)(O)O[C@@H]3C[C@H](n4cc(F)c(=O)[nH]c4=O)O[C@@H]3COP(=O)(O)O[C@@H]3C[C@H](n4cc(F)c(=O)[nH]c4=O)O[C@@H]3COP(=O)(O)O[C@@H]3C[C@H](n4cc(F)c(=O)[nH]c4=O)O[C@@H]3COP(=O)(O)O[C@@H]3C[C@H](n4cc(F)c(=O)[nH]c4=O)O[C@@H]3COP(=O)(O)O[C@@H]3C[C@H](n4cc(F)c(=O)[nH]c4=O)O[C@@H]3COP(=O)(O)O[C@@H]3C[C@H](n4cc(F)c(=O)[nH]c4=O)O[C@@H]3COP(=O)(O)O[C@@H]3C[C@H](n4cc(F)c(=O)[nH]c4=O)O[C@@H]3COP(=O)(O)O[C@@H]3C[C@H](n4cc(F)c(=O)[nH]c4=O)O[C@@H]3COP(=O)(O)O[C@@H]3C[C@H](n4cc(F)c(=O)[nH]c4=O)O[C@@H]3COP(=O)(O)OCCOCCOCCOCCOCCOCCO)[C@H](O)C2O)c(=O)n1 (stereo not given in full) | 38.3% (inactive)
9 | CCN(CC)CCCNc1cccc2c(SCc3ccccc3)ccnc12 | -67.5% (active)
10 | O=C(c1ccccc1)c1ccc(-c2ccc(O)cc2)cc1 | 75.1% (inactive)
11 | O=C(Nc1ccc(Oc2cccc(F)c2)c(Cl)c1)c1cccnc1 | 12.1% (inactive)
12 | O=S(=O)(c1ccccc1)n1cc2c(c1)-c1nc(Nc3ncccn3)sc1CC2 | 66.2% (inactive)
13 | CCN(CC)CCCC(C)N=c1cc(Nc2cc(=NC(C)CCCN(CC)CC)c3cc(OC)ccc3o2)oc2ccc(OC)cc12 (stereo not given) | -65.3% (active)
14 | COc1ccc(-c2nsc3c2NC(=O)CC3c2ccc3c(c2)OCCO3)cc1 (stereo not given) | 13% (inactive)
15 | O=C(Cn1cc(CN2C(=O)c3ccccc3S2(=O)=O)nn1)Nc1nc2ccccc2s1 | 113% (inactive)
16 | O=C1CCC(N2C(=O)c3cccc(NCCOCCOCCNC(=O)c4cc5c(o4)C(=O)c4ccccc4C5=O)c3C2=O)C(=O)N1 (stereo not given) | -9.95% (active)
17 | C#Cc1cccc(NC(=O)c2ccccc2NC(=O)CCl)c1 | 91.6% [8.25 µM] (inactive)
18 | CC(C)(C)c1nc2c(s1)c1nc(N)ncc1c1ccc(NS(=O)(=O)c3c(F)cccc3F)c(F)c12 | 79.9% (inactive)
19 | COc1cccc(C2C(C#N)=C(N)Oc3cc(N)ccc32)c1 (stereo not given) | -19% (active)
20 | CCCC(=O)Oc1ccc(/C(=C(\C)c2ccc(Cl)cc2)c2ccc(OCCN(CC)CC)cc2)cc1 | -49.1% (active)
21 | Nc1c(C(=O)Nc2ccccc2)sc2nc3c(cc12)CCCCC3 | 10.4% (inactive)
22 | Cc1ccc(S(=O)c2ccc([N+](=O)[O-])c3nonc23)cc1 (stereo not given) | 33.2% (inactive)
23 | CC(=O)Oc1cc(C(=O)O)cc(OC(C)=O)c1OC(C)=O | 108% (inactive) and 88.2% (inactive)
24 | Clc1ccc(/C=N\N2CCCCCC2)cc1 | 99.3% (inactive) and 77.3% (inactive)
25 | CCOC(=O)c1ccc2[nH]c(-c3ccccc3)cc(=O)c2c1 | 95.3% (inactive)
26 | C=CC(=O)NCc1ccc(Nc2nccc(-c3ccc(N4CCCC4)c(C#N)c3)n2)cc1 | -12.9% (active)
27 | COc1ccc(/C=C/C(=O)c2cc(O)ccc2O)cc1 | 3.32% (active)
28 | CCCCCCC1(C)NCCO1 (stereo not given) | 91.2% (inactive)
29 | C=C(C)[C@@H]1CC[C@]2(C)[C@H](CC=C3[C@@H]4[C@@H](C)[C@H](C)CC[C@]4(C(N)=O)CC[C@]32C)[C@@]1(C)CCC#N | -28.7% [100 µM] (active)
30 | COc1cc2c(cc1OC)C(C(CCCCCC(CCC(C)C)C1NCCc3cc(OC)c(OC)cc31)CCC(C)C)NCC2 (stereo not given) | -12.4% (active)
